Laboratory results reported in PubChem BioAssay.
This is one part of the list. Activity calls are given as the source filed them.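 How the source made its calls: active means mean inhibition above about 50% in the one-dose retest (limit read from the data); inactive means the rest.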

molecular target: Sentrin-specific protease 7 (Homo sapiens) (UniProt Q9BQF6); assay: SENP7 protease inhibitors, retest, confirmation, biochemical, luminescence, single concentration (AID 488917); conditions: recombinant SENP7, Z-RLRGG-aminoluciferin luminescence, 40 min; at 12.5 µM; active compounds read high
Sequence (Q9BQF6 706-1050 limits assumed): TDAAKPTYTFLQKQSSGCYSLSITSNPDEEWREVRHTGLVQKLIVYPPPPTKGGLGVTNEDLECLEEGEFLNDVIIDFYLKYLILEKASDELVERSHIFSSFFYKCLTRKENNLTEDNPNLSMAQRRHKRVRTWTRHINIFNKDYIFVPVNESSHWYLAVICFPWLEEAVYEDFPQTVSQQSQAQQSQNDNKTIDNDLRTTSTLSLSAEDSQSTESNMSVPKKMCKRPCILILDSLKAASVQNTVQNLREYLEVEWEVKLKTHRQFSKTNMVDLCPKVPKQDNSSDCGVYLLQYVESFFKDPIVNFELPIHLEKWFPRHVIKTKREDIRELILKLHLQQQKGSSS

Row | SMILES | inhibition
1 | CN(c1ccc2nc3ccccc3c(=O)n2n1)C1CCCCC1 | 101% (active)
2 | CC(=C/c1ccccc1)/C=N/NC(=O)c1cc(C)oc1C | 23.5% (inactive)
3 | COc1cccc(C(=O)Nc2ccc(N3CCCC3)cc2)c1 | 104% (active)
4 | CC(=O)Nc1cccc(C(=O)OCC(=O)c2ccc3c(c2)OCO3)c1 | 51.3% (active)
5 | C(=N\Nc1ccc2ccccc2n1)/c1ccc2c(c1)OCO2 | 102% (active)
6 | Cc1cccc(NC(=O)/C=C/c2ccc3c(c2)OCO3)n1 | 95.8% (active)
7 | Clc1ccc(C2=CSC3=Nc4cccc5cccc(c45)N23)cc1 | 7.2% (inactive)
8 | CC(=O)N(C1=C(Cl)C(=O)c2ccccc2C1=O)c1ccc(C(=O)O)cc1 | 55.3% (active)
9 | CCOc1ccc(-c2nnc(-c3ccco3)o2)cc1 | 79% (active)
10 | COc1cc(/C=C(\C#N)c2nc3ccccc3[nH]2)ccc1O | 101% (active)
11 | CC(C)n1cnc2c(NCc3ccccc3)cc(OCC3CCN(C)CC3)cc21 | 35.5% (inactive)
12 | O=C(CSC(=S)N1CCOCC1)c1ccccc1 | 94.1% (active)
13 | CSc1ccc(/C=N/NC(=O)c2cccc(Cl)c2)cc1 | 44.1% (inactive)
14 | Cc1cnc(NC(=O)c2ccccn2)s1 | 92.3% (active)
15 | CCN1C(=O)c2cccc3c(N)ccc1c23 | 15.6% (inactive)
16 | COc1ccc(-c2cc3ccc(OCc4nn[nH]n4)cc3oc2=O)cc1 | 87.3% (active)
17 | O=C(Nc1ccc(Cl)cn1)c1ccc2c(c1)OCCO2 | 92.9% (active)
18 | Cc1ccc2nc(-c3ccc(Br)cc3)cn2c1 | 70% (active)
